Rows were chosen to be rich in hits. Some 2.6% of all compounds tested hit in one or more screens of this group.
Cruzain noTriton – qHTS Assay for Promiscuous and Specific Inhibitors of Cruzain (without detergent) | 2.3% of 200,000 active | Cruzipain (Trypanosoma cruzi), P25779 | purified cruzain, Z-FR-AMC fluorescence, no detergent | Potency, µM, usual class: inhibitors; also: nearly all actives have a fitted effect of over 40% in size
Target sequence (P25779 123-467 limits assumed): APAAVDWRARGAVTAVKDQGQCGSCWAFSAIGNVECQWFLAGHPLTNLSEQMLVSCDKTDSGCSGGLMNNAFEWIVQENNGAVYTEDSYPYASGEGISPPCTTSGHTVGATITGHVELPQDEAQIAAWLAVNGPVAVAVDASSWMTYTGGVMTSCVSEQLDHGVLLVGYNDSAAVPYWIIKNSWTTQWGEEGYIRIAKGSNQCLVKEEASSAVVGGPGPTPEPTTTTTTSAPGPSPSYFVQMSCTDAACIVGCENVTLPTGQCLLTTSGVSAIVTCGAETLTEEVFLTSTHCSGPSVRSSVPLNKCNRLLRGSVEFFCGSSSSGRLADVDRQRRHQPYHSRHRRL
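Purified cruzain at 1.5 nM, pre-incubated 15 min with compound at room temperature in 100 mM sodium acetate pH 5.5, 5 mM DTT, 0.00005% Triton X-100. Reaction started with 2 uM Z-FR-AMC; AMC fluorescence increase over 60 s gives rate.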
Cruzain Triton – qHTS Assay for Promiscuous and Specific Inhibitors of Cruzain (with detergent). purified cruzain, Z-FR-AMC fluorescence, 0.01% Triton. Cruzipain (Trypanosoma cruzi), P25779. AID 1478, 2009. 0.43% of 200,000 active. Potency, µM, most hits filed as inhibitors; also: nearly all actives have a fitted effect of over 40% in size
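Compounds were screened in titration against cruzain (1.5 nM) with 0.01% Triton X-100 to counter colloidal aggregation. Activity was the AMC fluorescence increase over 60 s after adding 2 uM Z-FR-AMC at pH 5.5.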
Each line names hits and unclear results; the compound was inactive in the other large screens; ! = not active in a repeat. Calls follow the shape of the dose curve; as a rule, active = well fitted curve in the direction sought with a large enough effect; inconclusive = small, poorly fitted or top-dose-only effect, or another doubt; inactive = no such curve, though single readings can be large; an effect the other way counts as inactive or inconclusive.

COC(=O)c1ccc(NC(=O)Cn2c(=O)nc(-c3ccccc3)c3ccccc32)cc1	none
COc1ccc(CCCc2nnc(SCC(=O)Nc3cccc(F)c3C)o2)cc1	none
Cc1cccc(-c2nc(N3CCN(c4ccc(F)cc4)CC3)c3ccccc3n2)c1	none
CCc1nnc(NC(=O)c2ccc(S(=O)(=O)N3CCCCCC3)cc2)s1	Cruzain noTriton 12.6µM
C/C(=N\N=C1/NC(=O)C(C)S1)c1ccc([N+](=O)[O-])cc1 (stereo not drawn)	Cruzain noTriton 15.8µM, Cruzain Triton 25.1µM
CNC(=O)c1c(NC(=O)/C=C/c2ccccc2Cl)sc2c1CCC2	none
O=C(NCCc1ccccc1)c1ccc(CSc2nc3ccncc3n2Cc2ccccc2)cc1	none
COC(=O)C(CCSC)Nc1ncnc2onc(-c3ccc(F)cc3)c12 (stereo not drawn)	none
COc1ccc(C(C(=O)NC2CCCC2)N(C(=O)c2ccoc2C)c2ccccc2)cc1 (stereo not drawn)	none
O=C(c1cc(C(F)(F)F)cc(C(F)(F)F)c1)N1CCC[C@@]2(CCN(Cc3ccncc3)C2)C1	none
O=C(COC(=O)CNC(=O)c1ccccc1F)NCCC1=CCCCC1	Cruzain noTriton 10µM, Cruzain Triton 14µM
COC(=O)C1=C(C)NC(C)=C([N+](=O)[O-])[C@@H]1c1ccccc1C(F)(F)F	none
CC(C)c1cnc2c(c1SCC(=O)Nc1ccccc1C(F)(F)F)c(=O)n(C)c(=O)n2C	none
Cc1ccc(N2C(=O)CS(=O)(=O)C23C(=O)N(Cc2cccc(F)c2)c2ccccc23)cc1Cl (stereo not drawn)	Cruzain noTriton 2µM
O=C(NNc1nc(-c2ccccc2)c2cc(Br)ccc2n1)c1ccc(S(=O)(=O)N2CCOCC2)cc1	none
O=C(CNC(=O)c1cccc(F)c1)OCC(=O)N1CCCc2ccccc21	Cruzain noTriton 10µM, Cruzain Triton 11µM
Clc1cccc(-n2ncc3c(N4CCCCC4)ncnc32)c1	none
O=C(Cc1c[nH]c2ccccc12)Nc1nc2ccccc2[nH]1	Cruzain noTriton 25.1µM
Cc1ccc(CN2C(=O)C3(c4ccccc42)N(c2cccc(F)c2)C(=O)CS3(=O)=O)cc1 (stereo not drawn)	Cruzain noTriton 1.6µM
O=c1[nH]c2cc(Cl)ccc2c(O)c1-c1cccc(Oc2ccccc2)c1	Cruzain noTriton 3.2µM
CN(C)Cc1ccccc1-c1cc(N(C)C)ncn1	none
CCc1ccc(-n2nc(C)c3c(C(=O)Nc4cc(C)ccc4C)cc(C)nc32)cc1	none
O=C(NCc1cccn1Cc1ccccc1)Nc1cccc(C(F)(F)F)c1	none
Cc1cc(-c2csc(NC(=O)c3ccc(S(=O)(=O)N(C)C)cc3)n2)c(C)n1-c1ccccc1	Cruzain noTriton 16µM
Cc1noc(C)c1C(=O)OCC(=O)NC(c1ccccc1)c1ccccc1	none
COc1ccc(-c2noc(-c3ccc(NCc4ccco4)c([N+](=O)[O-])c3)n2)cc1OC	Cruzain noTriton inconclusive
c1cc2c3c(c1)c1c(n3CCNC2)CCCC1	none
CCOc1ccc(NC(=O)CC2C(=O)N(c3ccc(F)cc3)C(=O)N2Cc2ccc(OC)c(OC)c2)cc1 (stereo not drawn)	Cruzain noTriton inconclusive
CCS(=O)(=O)N1Cc2ccccc2CC1C(=O)Nc1nccs1 (stereo not drawn)	none
O=c1c2ccccc2nc(CSc2ncnc3nc[nH]c23)n1-c1ccccc1	none
O=C(COC(=O)/C=C/c1cccc(C(F)(F)F)c1)NC(c1ccccc1)c1ccccc1	Cruzain noTriton 16µM
CN1C(=O)C2(c3ccccc31)N(c1cccc(F)c1)C(=O)CS2(=O)=O (stereo not drawn)	none
CSc1ccc(CCNC(=O)CCc2c(C)nc3c(c(C)nn3-c3ccccc3)c2C)cc1	none
COCCNC(=O)c1ccc2c(c1)NC(=O)C(CS(=O)(=O)Cc1ccc(F)cc1Cl)N2 (stereo not drawn)	none
O=C(Nc1ncc(Cc2cccc(Cl)c2Cl)s1)c1ccc([N+](=O)[O-])cc1	none
Nc1nc2c(ncn2[C@@H]2O[C@H](CO)[C@@H](O)[C@@H]2O)c(=[SH+])[nH]1.O=[N+]([O-])c1ccc(O)[c]([Hg])c1	none
Cc1cccc(NC(=S)NNC(=O)COc2ccc(Cl)cc2Cl)c1	Cruzain noTriton inconclusive
CC1CCC(C(C)C)[C@H](OC(=O)c2ccccc2)C1 (stereo partly drawn)	none
Cc1cc(C)c2c(c1)-c1c(ssc1=S)C(C)(C)N2C(=O)CN1C(=O)c2ccccc2C1=O	Cruzain noTriton inconclusive
O=[N+]([O-])c1cccc(/C=C/c2nc(C=Nc3ccccc3)c(O)o2)c1	Cruzain noTriton 13µM
Cc1cccc(NC(=O)C2CCN(S(=O)(=O)c3ccc4[nH]c5c(c4c3)CCCCC5)CC2)c1	Cruzain noTriton 13µM
O=C(NCCc1nc2ccccc2n1Cc1ccc(Cl)cc1)c1ccccc1	Cruzain Triton 6.3µM
CC(C)Oc1ccc(CNS(=O)(=O)c2ccc3c(c2)C(C)(C)C(=O)N3C)cc1	none
CCc1ccc(NC(=O)Cn2c(=O)n(Cc3ccco3)c(=O)c3cccnc32)cc1	none
O=C(Cn1nnc(-c2ccccc2Cl)n1)N/N=C/c1ccc(-c2cccc(Cl)c2)o1	Cruzain noTriton 31.6µM
Cc1ccc(N2CC(c3nnc(NC(=O)c4ccco4)s3)CC2=O)cc1C (stereo not drawn)	none
CC(=O)Nc1ccc(S(=O)(=O)NCC(=O)OCC(=O)c2cc(C)n(-c3ccc4c(c3)OCO4)c2C)cc1	Cruzain noTriton inconclusive
CCN1CCN(C(c2ccc(C)cc2)c2sc3nc(-c4ccco4)nn3c2O)CC1 (stereo not drawn)	none
N#Cc1c(NC(=O)CSc2ncnc3sccc23)oc(-c2ccco2)c1-c1ccco1	Cruzain noTriton 25µM
CCc1ccc(NC(=O)CN2C(=O)c3ccccc3Sc3ccc(C(=O)N4CCCC4)cc32)cc1	none
COc1cccc(-c2nc(SCc3cc(=O)c4cc(Cl)ccc4[nH]3)n[nH]2)c1	none
Cc1ccc(NC(=O)CCC(=O)N2Cc3ccccc3Oc3ncccc32)cc1F	none
COc1ccc(N2CCN(C(=O)CSc3nnc4c5cc(C)ccc5n(C)c4n3)CC2)cc1	Cruzain noTriton inconclusive
CC(C)CC(c1nnnn1Cc1cccs1)N1CCN(c2nc3ccccc3s2)CC1 (stereo not drawn)	Cruzain noTriton 32µM
N#CCOc1nc(N2CCCC2)nc(N2CCCC2)n1	none
S=c1[nH]cc(-c2ccccc2)n1-c1cccc(Cl)c1	none
CSCC[C@H](NC(=O)c1ccc(Cl)c([N+](=O)[O-])c1)c1nc2ccccc2[nH]1	Cruzain Triton 14µM
O=C(Nc1nnc(-c2ccccc2SCc2ccccc2)s1)Nc1ccccc1F	Cruzain noTriton 3.2µM
COc1cccc(CNC(=O)c2cc(S(=O)(=O)N3CCCCC3)c[nH]2)c1	none
Cc1ccc(C(=O)NCC(c2cccs2)S(=O)(=O)c2ccccc2)cc1C (stereo not drawn)	none
CCC(=O)NCCc1nc2ccccc2n1Cc1ccccc1	none
COc1ccc(C(CNC(=O)Cc2ccc(Cl)cc2)N2CCOCC2)cc1 (stereo not drawn)	none
O=C(NCCc1cn2ccccc2n1)C1CCCCC1	Cruzain noTriton 15.8µM
CCOc1ccc(-c2nonc2NC(=O)c2oc3ccc(Cl)cc3c2C)cc1	none
C=CCn1c(=N)c(C(=O)NCCCOC)cc2c(=O)n3ccccc3nc21	Cruzain noTriton 25µM, Cruzain Triton 32µM
N=C(N)SCc1nc2ccccc2c(=O)n1-c1ccccc1	Cruzain noTriton 25µM!
Cc1ccc(CN2c3ccccc3-c3nc(SCC(=O)NCCc4ccccc4)ncc3S2(=O)=O)cc1	none
CC1=CC(C)(C)Nc2ccc(OC(=O)CN3C(=O)c4ccccc4C3=O)cc21	none
CCSc1nnc(NC(=O)c2ccc3c(c2)OCO3)s1	Cruzain noTriton 25µM
O=C(CCN1CCc2ccccc21)c1ccc2c(c1)OCCO2	Cruzain noTriton 7.9µM
Cc1ccccc1Nc1nc(=O)c2cc([N+](=O)[O-])ccc2s1	none

Source: PubChem (National Center for Advancing Translational Sciences (NCATS))
